The values that follow come from PubChem BioAssay AID602123 (The Scripps Research Institute Molecular Screening Center, 2011).

Hit rate of the full screen: of about 360,000 compounds, about 1,500 (0.42%) were called active. Rule as the data show it: active = inhibition above about 13% (passing the limit was not always enough); inactive = the rest. Shown is part of a subset that was picked to be rich in actives.

In this assay the target is Lon protease (Escherichia coli (strain K12)) (UniProt P0A9M0). The assay is described as follows: inhibitors of E. coli Lon protease, primary screen, biochemical, fluorescence polarization (AID 602123).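 Also: 0% = enzyme with probe and DMSO and 100% = no enzyme.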 The following applies: purified E. coli Lon protease, at 7.94 µM, active compounds read high. (In general: In fluorescence polarisation assays a small probe gives low polarisation when free and higher when bound to something large.)
Lon protease (Escherichia coli (strain K12)), sequence (P0A9M0 whole entry, looked up): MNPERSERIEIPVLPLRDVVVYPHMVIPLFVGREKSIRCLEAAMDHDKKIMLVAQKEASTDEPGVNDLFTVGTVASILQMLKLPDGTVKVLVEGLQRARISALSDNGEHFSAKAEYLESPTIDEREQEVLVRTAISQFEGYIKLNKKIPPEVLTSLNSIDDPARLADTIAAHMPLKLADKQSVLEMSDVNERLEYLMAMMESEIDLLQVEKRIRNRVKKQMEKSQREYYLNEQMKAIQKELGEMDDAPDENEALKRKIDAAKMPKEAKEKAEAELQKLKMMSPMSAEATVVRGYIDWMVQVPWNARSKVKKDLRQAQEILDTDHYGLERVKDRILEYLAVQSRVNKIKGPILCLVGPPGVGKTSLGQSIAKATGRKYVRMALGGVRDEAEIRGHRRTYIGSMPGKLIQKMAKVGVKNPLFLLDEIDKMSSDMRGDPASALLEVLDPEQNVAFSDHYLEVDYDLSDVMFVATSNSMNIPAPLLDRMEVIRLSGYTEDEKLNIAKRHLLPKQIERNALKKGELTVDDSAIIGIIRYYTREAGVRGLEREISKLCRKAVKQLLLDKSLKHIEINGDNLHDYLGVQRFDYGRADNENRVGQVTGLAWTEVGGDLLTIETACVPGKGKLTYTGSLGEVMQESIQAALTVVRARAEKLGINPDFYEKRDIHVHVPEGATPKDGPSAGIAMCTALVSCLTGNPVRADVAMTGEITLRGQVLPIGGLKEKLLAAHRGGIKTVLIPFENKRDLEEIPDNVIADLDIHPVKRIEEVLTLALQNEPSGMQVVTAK
As a reminder, the inhibition is the change of the read-out against control, counted positive when it falls. As to `CC1CN(Cc2nc3c(c(=O)n(C)c(=O)n3C)n2Cc2cccc(Cl)c2)CC(C)O1` (stereo unspecified), the inhibition was -2.4% (inactive). To `COC(=O)c1ccccc1N=NNc1ccc([N+](=O)[O-])cc1` belongs -9.1% (inactive). The value for `O=C(N/N=C1\CCSC1)c1cc(Cl)ccc1O` was -2.2% (inactive); that for `N#CC1=C(N)Oc2cc(O)ccc2C1C1CCCCC1` (stereo unspecified) was -1.88% (inactive). To `O=C1C=C(NCCNc2c(F)c(F)c(CO)c(F)c2F)CCC1` belongs 16.1% (active); to `CNS(=O)(=O)c1ccc2c(c1)[nH]c(=S)n2C`, 62.6% (active); to `COc1ccc(N(CC(=O)NC2CCCC2)C(=O)CS(=O)CC(=O)Nc2ccc3c(c2)OCO3)cc1` (stereo unspecified), 0.46% (inactive). With `Cc1nn(C)c(C)c1CN(C(=O)CCc1nnc(Cc2c[nH]c3ccccc23)o1)C(C)C`, the inhibition was 12.7% (inactive).

As to `CCc1cc(=O)oc2cc(C)cc(OCC(=O)N3CCC[C@@H]3C(=O)O)c12`, the inhibition is 3.5% (inactive).

As for `NC(=O)C1CCCN(CC(=O)N2CCN(c3ccccc3)CC2)C1` (stereo unspecified), the inhibition was -1.63% (inactive). To `Cc1cccc(NC(=O)COC(=O)CCc2ccccc2)c1C` belongs -6.48% (inactive); to `CCC(C)c1ccc(NC(=S)NCc2ccccn2)cc1` (stereo unspecified), 0.44% (inactive); to `CC/C(C)=N/Nc1nc2sc3c(c2c(=O)[nH]1)CC(C)(C)OC3`, 20.9% (active). `Cc1ccc(S(=O)(=O)CCC(=O)OCC(=O)N(C)Cc2ccccc2)cc1`: the inhibition was 5.85% (inactive). To `CCCCn1c(=S)[nH]c2cc(S(=O)(=O)N3CCCCC3)ccc21` belongs -10.8% (inactive); to `CCN(CC(=O)NCc1ccc(Cl)cc1)C(=O)CSc1ccccc1`, -3.84% (inactive); to `CCOC(=O)C(C(=O)c1ccccc1)C(c1ccccc1)c1nccc2ccccc12` (stereo unspecified), -5.25% (inactive).

Regarding `CCN(CC(=O)Nc1ccc2c(c1)OCO2)S(=O)(=O)c1ccccc1`, the inhibition was 7.87% (inactive). To `CCN(CC)CCCNC(=O)c1cn(C)c2ccc(S(=O)(=O)N(C)C3CCCCC3)cc2c1=O` belongs 21.3% (active); to `O=C(COc1ccc(/C=N/NS(=O)(=O)c2ccccc2)cc1)NCCc1ccccc1`, -5.95% (inactive). To `CCS(=O)(=O)N1CCCC(C(=O)NCCCN(C)Cc2ccccc2)C1` (stereo unspecified) belongs 0.57% (inactive).

As for `Cc1ccc(SCC(=O)Nc2nncs2)cc1`, the inhibition was 6.67% (inactive). The value for `CCOC(=O)C1(C(F)(F)F)N=C(N(C)C)OC(N(C)C)=N1` was 1.25% (inactive); that for `Cc1[nH]c2ccccc2c1CCN(Cc1cccs1)C(=S)NC(C)(C)C` was -6.78% (inactive); that for `CN1/C(=c2/s/c(=C3/C(=O)N(c4ccccc4)NC3=Nc3ccccc3)n(C)c2=O)C(C)(C)c2ccccc21` was -167% (inactive).

Consider `O=C(O)Cc1ccc(NC(=O)C2CCCCC2C(=O)O)cc1` (stereo unspecified), for which the inhibition was -2.29% (inactive).

In the case of `Cc1cc(Br)ccc1NC(=O)CCCOc1cc(=O)n(C)c2ccccc12`, the inhibition is -8.57% (inactive). The value for `Cc1cccc(C)c1N1CCN(S(=O)(=O)N2CCOCC2)CC1` was 21.5% (active); that for `COc1cc(NC(=O)COC(=O)c2cnc(C)cn2)c(C)cc1[N+](=O)[O-]` was -4.63% (inactive). The value for `CCS(=O)(=O)n1nc(-c2ccccc2)nc1SCc1ccccc1` was 0.39% (inactive); that for `C[C@H](CO)N1C[C@H](C)[C@@H](CN(C)C(=O)c2cccc(F)c2)Oc2cc(-c3cncnc3)ccc2S1(=O)=O` was -3.93% (inactive). Consider `CCCC(=O)OCC(=O)Nc1cc(Cl)ccc1[N+](=O)[O-]`, for which the inhibition is 5.89% (inactive). As for `CC(C)N1CCC(=NNc2ccc([N+](=O)[O-])cc2S(=O)(=O)N2CCOCC2)CC1`, the inhibition is 1.91% (inactive).

As to `O=C(c1cccc(Br)c1)N1CCN(C2=NS(=O)(=O)c3ccccc32)CC1`, the inhibition was -1.34% (inactive).

As to `CCOc1cc(S(=O)(=O)NC2CC(C)(C)NC(C)(C)C2)ccc1F`, the inhibition is -9.09% (inactive). The value for `O=C(C1CC(=O)N(c2ccc(Br)cc2)C1)N1CCCC1` (stereo unspecified) was -8.68% (inactive); that for `O=C(CCCn1c(=O)oc2ccccc21)Nc1cccnc1` was 0.74% (inactive). To `c1ccc(C(=NNc2nc3ccccc3s2)c2ccccn2)cc1` belongs 131% (active); to `CCOCCOCCC(C(=O)O)P(=O)(c1ccccc1)c1ccccc1` (stereo unspecified), 1.28% (inactive); to `COc1ccc(C(=O)NCc2nnc(SCC(=O)NC3=NCCS3)n2C)cc1`, 1.04% (inactive). For `COc1ccc(C)cc1NC(=O)CNCc1cccs1`, the inhibition was 5.01% (inactive). With `CCCN1C2CCCC1CC(NC(=O)c1cccc(OC)c1)C2` (stereo unspecified), the inhibition is -6.23% (inactive). The value for `Cc1ccccc1S(=O)(=O)NC(=O)C1(C)CCN1C(=O)C1(c2ccccc2)CCCC1` (stereo unspecified) was -3.92% (inactive); that for `O=C(Cc1ccc(S(=O)(=O)N2CCCC2)s1)NC1CCCCCC1` was -1.79% (inactive). To `CC(C)CCN(C(=O)c1csnn1)C(C(=O)NC1CCCC1)c1ccccc1` (stereo unspecified) belongs 5.69% (inactive); to `Cc1ccc2nc3c(cc(C(=O)NCCc4ccccc4)c(=N)n3CC3CCCO3)c(=O)n2c1` (stereo unspecified), 18.8% (active); to `COCCCNC(=S)NC(=O)c1ccc([N+](=O)[O-])cc1`, -1.2% (inactive). The value for `CN(CC(=O)Nc1ccc(F)c(F)c1F)C(=O)C1CC(=O)N(C2CCCC2)C1` (stereo unspecified) was -6.03% (inactive); that for `CCN(CC)Cc1c(C(=O)N/N=C/c2cccc(OCc3ccc(F)cc3)c2)nnn1-c1nonc1N` was 5.3% (inactive); that for `Cc1cccc(N(Cc2ccccc2)C(=O)c2ccccc2F)c1` was 0.91% (inactive).

For `CC(C)C(=O)Nc1nnc(Sc2ccc(N(C)C)cc2)s1`, the inhibition was -6.47% (inactive). The value for `Cc1ccc(S(=O)(=O)N2CCC(C(=O)OCC(=O)N(C)c3ccccc3)CC2)cc1C` was -4.62% (inactive); that for `COC(=O)Nc1ccc(S(=O)(=O)N2CCN(CCN3C(=O)C4C5C=CC(C5)C4C3=O)CC2)cc1` (stereo unspecified) was -1.58% (inactive); that for `O=C1c2cccc3c([N+](=O)[O-])ccc(c23)C(=O)N1CC1CCCO1` (stereo unspecified) was 25.4% (active). With `COc1c(C(C)C)oc2cc3oc(=O)ccc3cc12`, the inhibition is 0.79% (inactive). The value for `O=S(=O)(N1CCOCC1)N1CCN(c2ccccc2F)CC1` was 3.92% (inactive). On to `CC#CC[N+](C)(C)CCCCCC`, for which the inhibition was 11.3% (inactive).

For the compound `O=S(=O)(NCc1ccccn1)c1ccc(Br)s1`, the inhibition was -5.95% (inactive). The value for `CC1(C)OC(=O)C(=CNC(CO)C(=O)O)C(=O)O1` (stereo unspecified) was 17.8% (active); that for `Cc1cc(C(=O)OCC(=O)Nc2ccccc2Cl)c(C)o1` was -2.91% (inactive). As to `Cc1cccn2c(=O)c3cc(C#N)c(=O)n(CCCN4CCOCC4)c3nc12`, the inhibition was -13.8% (inactive).

Consider `CCN(CCNC(=O)C1=C(C)C(=O)OC12CCC(C)CC2)c1ccccc1` (stereo unspecified), for which the inhibition is 2.56% (inactive). On to `CCn1nnnc1SCC(=O)c1ccc(C)cc1C`, for which the inhibition is -3.48% (inactive). As for `O=C(COC(=O)c1ccccc1C(=O)N1CCN(c2ccccc2)CC1)NCc1ccccc1`, the inhibition is 23% (active).

`CCCn1c(SCC(=O)Nc2c(C)cccc2C)nnc1C(C)C`: the inhibition is 14.6% (active). To `COc1cc(OC)cc(C(=O)NNC(=O)Cc2cccs2)c1` belongs -9.81% (inactive). To `COc1ccc(C)cc1NC(=O)CCS(=O)(=O)c1cccc2nonc12` belongs -0.09% (inactive); to `CN(C)Cc1c(C(=O)N/N=C/c2ccccc2OCc2ccc(F)cc2)nnn1-c1nonc1N`, 18.9% (active). To `COc1ccc(NC(=O)CN2C(=O)COc3ccc(S(=O)(=O)N4CCOCC4)cc32)c(OC)c1` belongs -3.19% (inactive); to `Cn1nc(C(F)(F)F)c2cc(NC(=O)OCC(C)(C)C)sc21`, -3.72% (inactive).

As to `c1ccc(-c2ccc3c(c2)NC(C2Nc4cc(-c5ccccc5)ccc4O2)O3)cc1` (stereo unspecified), the inhibition was -3.71% (inactive). To `C[C@@H]1CN([C@H](C)CO)C(=O)CCCn2nncc2CO[C@@H]1CN(C)C(=O)OCc1ccccc1` belongs -12.2% (inactive); to `CCOc1ccc(NC(=O)C2CCN(C(=O)N3CCOc4ccccc43)CC2)cc1`, -11.2% (inactive); to `OCCC1CN(Cc2cccc(O)c2)CCN1CCc1ccccc1` (stereo unspecified), -2.49% (inactive). To `c1ccc(CSc2nnc(-c3ccco3)c(-c3ccco3)n2)cc1` belongs 86.1% (active); to `CC1(C)NC(=O)N(CC(=O)Nc2ccc(-c3ccccc3)cc2)C1=O`, -5.51% (inactive).

On to `Cc1ccc(NC(=O)Cc2nnc(SCC(=O)Nc3nncs3)n2C)cc1`, for which the inhibition was 45.4% (active). For `COC(=O)C1=C(C(=O)c2ccc(C)cc2)C(c2ccccc2)n2nnnc2N1` (stereo unspecified), the inhibition is -7.42% (inactive).

Regarding `COc1ccc(SCCN2CCN(CC(C)C)CCC2=O)cc1`, the inhibition was 8.99% (inactive). The value for `COCCn1c(SCC(=O)Nc2nc(C)cs2)nnc1C(C)C` was 6.46% (inactive). The value for `COC(=O)c1sccc1-n1cccc1C(=O)C(=O)N1CCCCC1` was -3.71% (inactive). The value for `Cc1cc(Br)ccc1NC(=O)CN(C)C(=O)CN1C(=O)NC2(CCCC2)C1=O` was -8.08% (inactive); that for `COCCNC(=O)Nc1ccc2nc(-c3ccco3)c(-c3ccco3)nc2c1` was 25.9% (active); that for `CSc1ccc(C(=O)C2CCCN(C(=O)c3ccc(C)nc3)C2)cc1` (stereo unspecified) was -8.1% (inactive). For `COc1ccccc1Oc1ccc(N2CC(C(=O)OCC(=O)c3ccc(F)cc3)CC2=O)cc1` (stereo unspecified), the inhibition was 2.52% (inactive).

In the case of `c1ccc(Cc2c(-c3ccco3)nc3c4ccccc4ccn23)cc1`, the inhibition is -7.97% (inactive).

As for `COc1cc(C(=O)NCc2ccc3c(c2)cc(C)n3C)cc(OC)c1OC`, the inhibition was 24.5% (active). As to `CCOCCCNS(=O)(=O)Cc1ccccc1`, the inhibition was 5.68% (inactive). The value for `O=C(COC(=O)CNS(=O)(=O)c1ccccc1)NC12CC3CC(CC(C3)C1)C2` was -4.78% (inactive). To `CCN(CC)C(=O)CSc1nnc(-c2ccc(S(=O)(=O)NCc3ccccc3Cl)cc2)o1` belongs 11.8% (inactive); to `CN1c2ccc(C=O)c3c(C=O)ccc(c23)N(C)C1(C)C`, 117% (active).
